# Active and inactive are the calls of the source.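 The calls were made as follows: active = compounds lowering luciferase light whose fitted half-effect concentration is at most twice the top tested dose; inconclusive = flat curve with 30 to 70% inhibition, or poor fit; inactive = the rest.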
# Experiment: luciferase signal loss, tTA control fusion, HeLa F-luc tTA cells, dry powder, counter-screen for HIV Env fusion inhibitor project, dose response (AID 687021)
# Conditions: luciferase luminescence counterscreen; series mostly up to 35 µM; activity change, negative = inhibition: at the top concentration
Compound,"activity change, negative = inhibition",outcome
CCCNC(=O)N1[C@H](C#N)[C@H](c2ccc(-c3cccnc3)cc2)[C@@H]1CO,7.74% (inactive),
C[C@H]1CN([C@@H](C)CO)C(=O)c2ccccc2-c2ccccc2CO[C@H]1CN(C)S(=O)(=O)c1ccccc1C#N,39.5% (inactive),
Cc1ccc2c(CN3CCN(S(=O)(=O)c4ccc5c(c4)OCCO5)CC3)cc(=O)oc2c1C,6.7% (inactive),
CCCOc1ccc(S(=O)(=O)NCc2ccncc2)c2ccccc12,,inactive
Clc1ccc2c(c1)C(C1=NCCN1)c1ccccc1CS2 (stereo not drawn),,inactive
O=C(CCCn1c(=S)[nH]c2cc3c(cc2c1=O)OCO3)N1CCN(c2ccc(Cl)cc2)CC1,,inactive
Cc1noc(C)c1S(=O)(=O)Nc1cccc2c1O[C@H](CN(C)Cc1ccc(C(F)(F)F)cc1)[C@H](C)CN([C@H](C)CO)C2=O,109% (inactive),
COC(=O)COc1ccc(S(=O)(=O)NCc2ccncc2)cc1,32.8% (inactive),
